Measured values reported in PubChem BioAssay (EPA / NIEHS).
Activity calls are given as the source filed them. The calls were made as follows: active = hit-call score of the fitted dose curve at least 0.9, where 1 is the maximum; inactive = score below 0.9.

Legend:
Conditions in all cases: mRNA level, 48 h; actives raise or lower the signal
[1] = read-out: growth arrest and DNA damage 45 (GADD45A), GADD45A (gene 1647); assay: LTEA_HepaRG_GADD45A: Life Technologies and Expression Analysis (LTEA) Assay for growth arrest and DNA damage 45 (GADD45A) using HepaRG (AID 2283458)
In short: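 Differentiated HepaRG cells exposed 48 h in serum-free induction medium to 8 concentrations, top 100 uM in half-log steps, 0.5% DMSO. GADD45A mRNA quantified by qRT-PCR, normalized to ACTB, GAPDH and POLR2A; bidirectional fit versus DMSO.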

[2] = read-out: Forkhead box O3 (FOXO3), FOXO3 (gene 2309); assay: LTEA_HepaRG_FOXO3: Life Technologies and Expression Analysis (LTEA) Assay for Forkhead box O3 (FOXO3) using HepaRG (AID 2283459)
In short: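 Differentiated human HepaRG cells in serum-free induction medium were exposed in duplicate for 48 h to eight half-log concentrations up to 100 uM in 0.5% DMSO. FOXO3 mRNA was quantified by qRT-PCR, normalized to ACTB, GAPDH and POLR2A, with bidirectional fitting versus DMSO.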

[3] = read-out: ABC Transporter (ABCB1), ABCB1 (gene 5243); assay: LTEA_HepaRG_ABCB1: Life Technologies and Expression Analysis (LTEA) Assay for ABC Transporter (ABCB1) using HepaRG (AID 2283460)
In short: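 Differentiated human HepaRG cells, plated 48 h then switched to serum-free induction medium, were exposed in duplicate to eight half-log concentrations up to 100 uM in 0.5% DMSO for 48 h. ABCB1 mRNA was measured by TaqMan qRT-PCR, normalized to ACTB/GAPDH/POLR2A.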

[4] = read-out: ABC Transporter (ABCC3), ABCC3 (gene 8714); assay: LTEA_HepaRG_ABCC3: Life Technologies and Expression Analysis (LTEA) Assay for ABC Transporter (ABCC3) using HepaRG (AID 2283462)
In short: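 Human HepaRG, 48 h dosing, 8-pt half-log series from 100 uM, 0.5% DMSO vehicle, duplicates. ABCC3 mRNA by TaqMan qRT-PCR, housekeeping-normalized; bidirectional curve fit vs DMSO.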

[5] = read-out: ABC Transporter (ABCC2), ABCC2 (gene 1244); assay: LTEA_HepaRG_ABCC2: Life Technologies and Expression Analysis (LTEA) Assay for ABC Transporter (ABCC2) using HepaRG (AID 2283464)
In short: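 HepaRG, 48 h post-plating; serum-free induction medium; cpd 8-pt, 100 uM top, half-log, 0.5% DMSO, duplicate, 48 h. Readout: ABCC2 mRNA by qRT-PCR, norm. ACTB/GAPDH/POLR2A. Bidirectional fit vs DMSO baseline.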

[6] = read-out: Broad substrate specificity ATP-binding cassette transporter ABCG2 (Homo sapiens) (UniProt Q9UNQ0); assay: LTEA_HepaRG_ABCG2: Life Technologies and Expression Analysis (LTEA) Assay for ABC Transporter (ABCG2) using HepaRG (AID 2283465)
In short: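 Differentiated HepaRG cells in serum-free induction medium were exposed for 48 h, in duplicate, to eight half-log concentrations up to 100 uM in 0.5% DMSO. ABCG2 mRNA was measured by TaqMan qRT-PCR, normalized to ACTB, GAPDH and POLR2A, and fitted bidirectionally versus DMSO.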

[7] = read-out: ATP-citrate lyase (ACLY), ACLY (gene 47); assay: LTEA_HepaRG_ACLY: Life Technologies and Expression Analysis (LTEA) Assay for ATP-citrate lyase (ACLY) using HepaRG (AID 2283466)
In short: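 Differentiated human HepaRG cells in serum-free induction medium exposed 48 h, in duplicate, to eight half-log concentrations from 100 uM top in 0.5% DMSO; ACLY mRNA measured by qRT-PCR, normalized to ACTB, GAPDH, POLR2A, fitted bidirectionally versus DMSO.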

[8] = read-out: Peroxisomal acyl-coenzyme A oxidase 1 (ACOX1) gene, ACOX1 (gene 51); assay: LTEA_HepaRG_ACOX1: Life Technologies and Expression Analysis (LTEA) Assay for Peroxisomal acyl-coenzyme A oxidase 1 (ACOX1) gene using HepaRG (AID 2283467)
In short: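 Differentiated human HepaRG cells were exposed in duplicate for 48 h in serum-free induction medium to eight half-log concentrations up to 100 uM in 0.5% DMSO. ACOX1 mRNA was then quantified by TaqMan qRT-PCR, normalized to ACTB, GAPDH and POLR2A.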

[9] = read-out: Alkaline Phosphatase, Placental (ALPP) gene, ALPP (gene 250); assay: LTEA_HepaRG_ALPP: Life Technologies and Expression Analysis (LTEA) Assay for Alkaline Phosphatase, Placental (ALPP) gene using HepaRG (AID 2283468)
In short: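 HepaRG, 48 h plating then 48 h dosing, serum-free induction medium, 0.5% DMSO. 8 conc, half-log, max 100 uM, duplicates. Endpoint: ALPP transcript by qRT-PCR, housekeeping-normalized; gain or loss fitted vs DMSO.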

[10] = read-out: Bcl-2 (BAD) gene, BAD (gene 572); assay: LTEA_HepaRG_BAD: Life Technologies and Expression Analysis (LTEA) Assay for Bcl-2 (BAD) gene using HepaRG (AID 2283469)
In short: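 Differentiated human HepaRG cells in serum-free induction medium were exposed in duplicate for 48 h to eight concentrations (top 100 uM, half-log steps, 0.5% DMSO). BAD mRNA was quantified by qRT-PCR normalised to ACTB, GAPDH and POLR2A, with bidirectional fitting versus DMSO.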

[11] = read-out: Bcl-2 (BAX) gene, BAX (gene 581); assay: LTEA_HepaRG_BAX: Life Technologies and Expression Analysis (LTEA) Assay for Bcl-2 (BAX) gene using HepaRG (AID 2283470)
In short: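 Differentiated HepaRG cells exposed 48 h in serum-free induction medium, eight half-log concentrations from 100 uM, in duplicate, 0.5% DMSO vehicle. BAX mRNA by TaqMan qRT-PCR, normalised to ACTB, GAPDH and POLR2A.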

[12] = read-out: Alpha-fetoprotein (AFP) gene, AFP (gene 174); assay: LTEA_HepaRG_AFP: Life Technologies and Expression Analysis (LTEA) Assay for Alpha-fetoprotein (AFP) gene using HepaRG (AID 2283472)
In short: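 Differentiated human HepaRG cells exposed 48 h in serum-free induction medium, 8-point half-log series from 100 uM in 0.5% DMSO, duplicate. AFP mRNA by qRT-PCR, normalized to ACTB, GAPDH, POLR2A; bidirectional fit vs DMSO.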

BCL2L11 (gene 10018) = assay: LTEA_HepaRG_BCL2L11: Life Technologies and Expression Analysis (LTEA) Assay for Bcl-2 (BCL2L11) gene using HepaRG (AID 2283473)
In short: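 Read-out is BCL2L11 transcript level by qRT-PCR, normalized to three housekeeping genes and fitted bidirectionally against 0.5% DMSO vehicle. HepaRG cells received chemicals for 48 h in serum-free induction medium, 100 uM down in half-log dilutions.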

[13] = read-out: Apolipoprotein A-V (APOA5) gene, APOA5 (gene 116519); assay: LTEA_HepaRG_APOA5: Life Technologies and Expression Analysis (LTEA) Assay for Apolipoprotein A-V (APOA5) gene using HepaRG (AID 2283474)
In short: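 Readout is APOA5 transcript level by qRT-PCR on Fluidigm dynamic arrays, normalized to three housekeeping genes. HepaRG cultures received chemicals for 48 h at up to 100 uM (half-log steps, 0.5% DMSO), with gain or loss scored relative to DMSO.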

[14] = read-out: Bcl-2 (BID) gene, BID (gene 637); assay: LTEA_HepaRG_BID: Life Technologies and Expression Analysis (LTEA) Assay for Bcl-2 (BID) gene using HepaRG (AID 2283476)
In short: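 Gene expression by qRT-PCR in HepaRG cells after 48 h exposure, duplicate wells, eight half-log concentrations topping at 100 uM in 0.5% DMSO. Normalized to ACTB, GAPDH, POLR2A; bidirectional fitting relative to DMSO.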

[15] = read-out: adenosine kinase (ADK) gene, ADK (gene 132); assay: LTEA_HepaRG_ADK: Life Technologies and Expression Analysis (LTEA) Assay for adenosine kinase (ADK) gene using HepaRG (AID 2283471)
In short: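 ADK expression quantified by qRT-PCR, normalised to three housekeeping genes, after 48 h exposure of HepaRG cells to eight concentrations (top 100 uM, half-log steps, duplicate, 0.5% DMSO). Up- or down-regulation fitted relative to vehicle.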

Broad substrate specificity ATP-binding cassette transporter ABCG2 (Homo sapiens), sequence (Q9UNQ0 whole entry, looked up): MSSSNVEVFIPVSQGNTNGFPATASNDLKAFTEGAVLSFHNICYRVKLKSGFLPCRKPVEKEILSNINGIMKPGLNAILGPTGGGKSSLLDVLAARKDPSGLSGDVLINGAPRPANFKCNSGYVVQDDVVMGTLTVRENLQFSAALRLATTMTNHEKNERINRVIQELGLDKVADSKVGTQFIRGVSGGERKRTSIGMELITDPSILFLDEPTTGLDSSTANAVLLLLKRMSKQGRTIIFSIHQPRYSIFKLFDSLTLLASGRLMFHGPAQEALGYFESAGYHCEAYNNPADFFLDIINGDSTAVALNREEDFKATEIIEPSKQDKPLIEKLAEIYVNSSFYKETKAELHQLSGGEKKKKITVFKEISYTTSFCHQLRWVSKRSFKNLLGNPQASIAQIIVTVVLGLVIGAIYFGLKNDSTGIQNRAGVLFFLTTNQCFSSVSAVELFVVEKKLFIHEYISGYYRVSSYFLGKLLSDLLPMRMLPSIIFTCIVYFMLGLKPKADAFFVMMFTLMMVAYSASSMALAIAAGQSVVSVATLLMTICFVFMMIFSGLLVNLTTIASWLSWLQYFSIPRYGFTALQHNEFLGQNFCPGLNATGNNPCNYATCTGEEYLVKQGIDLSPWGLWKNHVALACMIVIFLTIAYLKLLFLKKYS

Row | Compound | outcome [1] | outcome [2] | outcome [3] | outcome [4] | outcome [5] | outcome [6] | outcome [7] | outcome [8] | outcome [9] | outcome [10] | outcome [11] | outcome [12] | outcome (BCL2L11 (gene 10018)) | outcome [13] | outcome [14] | outcome [15] | AC50 [3]
1 | c1cc2c3c(cccc3c1)CC2 | inactive | inactive | inactive | inactive | inactive | inactive | inactive | inactive | inactive | inactive | inactive | inactive | inactive | inactive | inactive |  | 
2 | CC(C)(C)c1ccc(O)cc1 | inactive | inactive |  | inactive | inactive | inactive | inactive | inactive | inactive | inactive | inactive | inactive | inactive | inactive | inactive | inactive | 
3 | O=C(O)C(Cl)Cl | inactive | inactive | inactive | inactive | inactive | inactive | inactive | inactive | inactive | inactive | inactive | inactive | inactive | inactive | inactive |  | 
4 | Nc1cc2c3c(c1)C(c1ccccc1)=N[C@@H](NC(=O)c1cccnc1)C(=O)N3CC2 | inactive | inactive |  | inactive | inactive | inactive | inactive | inactive | inactive | inactive | inactive | inactive | inactive | inactive | inactive |  | 18.5 µM (active)
5 | Nc1ccc(Cl)cc1 | inactive | inactive | inactive | inactive | inactive | inactive | inactive | inactive | inactive | inactive | inactive | inactive | inactive | inactive | inactive |  | 
6 | CCC1(c2ccccc2)C(=O)N=C(O)NC1=O (stereo not given) | inactive | inactive | inactive | inactive | inactive | inactive | inactive | inactive | inactive | inactive | inactive | inactive | inactive | inactive | inactive |  | 
7 | CCCCc1ccccc1 | inactive | inactive | inactive | inactive | inactive | inactive | inactive | inactive | inactive | inactive | inactive | inactive | inactive | inactive | inactive |  | 
8 | CC(C)(C)OOC(C)(C)C | inactive | inactive | inactive | inactive | inactive | inactive | inactive | inactive | inactive | inactive | inactive | inactive | inactive | inactive | inactive |  | 
9 | O=C(O)C1C(C(=O)O)C2(Cl)C(Cl)=C(Cl)C1(Cl)C2(Cl)Cl (stereo not given) | inactive | inactive | inactive | inactive | inactive | inactive | inactive | inactive | inactive | inactive | inactive | inactive | inactive | inactive | inactive |  | 
10 | CCOC(=O)c1ccccc1C(=O)OCC | inactive | inactive | inactive | inactive | inactive | inactive | inactive | inactive | inactive | inactive | inactive | inactive | inactive | inactive | inactive |  | 
11 | Cc1ccc(N)cc1N | inactive | inactive | inactive | inactive | inactive | inactive | inactive | inactive | inactive | inactive | inactive | inactive | inactive | inactive | inactive |  | 
